# About 85 (1%) of roughly 5,700 compounds were called active. This is one part of a sample in which actives are shown more often than they occur. Cut-off read from the data, not from the text of the source: active = p53-positive nuclei above about 36% (passing the limit was not always enough); inactive = the rest.
# Tests used:
# [1] = nuclear p53 accumulation, HPV+ cells – imaging, p53-positive nuclei imaging, 24 h, 48 h (AID 1508601); details: 24/48 h
# [2] = molecular target: Cellular tumor antigen p53 (Homo sapiens) (UniProt P04637); assay: as above; details: 24/48 h, stronger effect = higher value
# [3] = measured here: cell number at 24 h, Library stock concentration: 10 mM
# [4] = measured here: cell number at 48 h, Library stock concentration: 10 mM
# [5] = Library stock concentration: 10 mM
# [6] = measured here: p53 positive nuclei at 24 h, Library stock concentration: 10 mM
# [7] = measured here: cell number at 24 h, Library stock concentration: 80 uM
# [8] = measured here: cell number at 24 h, Library stock concentration: 400 uM
# [9] = measured here: cell number at 24 h, Library stock concentration: 2 mM
# [10] = measured here: cell number at 24 h, Library stock concentration: 3.33 mM
# [11] = measured here: cell number at 48 h, Library stock concentration: 80 uM
# [12] = measured here: cell number at 48 h, Library stock concentration: 400 uM
# [13] = measured here: cell number at 48 h, Library stock concentration: 2 mM
# [14] = measured here: cell number at 48 h, Library stock concentration: 3.33 mM
# [15] = Library stock concentration: 80 uM
# [16] = Library stock concentration: 400 uM
# [17] = Library stock concentration: 2 mM
# [18] = Library stock concentration: 3.33 mM
# [19] = measured here: p53 positive nuclei at 24 h, Library stock concentration: 80 uM
# [20] = measured here: p53 positive nuclei at 24 h, Library stock concentration: 400 uM
# [21] = measured here: p53 positive nuclei at 24 h, Library stock concentration: 2 mM
# [22] = measured here: p53 positive nuclei at 24 h, Library stock concentration: 3.33 mM
# Sequence of Cellular tumor antigen p53 (Homo sapiens) (P04637 whole entry, looked up): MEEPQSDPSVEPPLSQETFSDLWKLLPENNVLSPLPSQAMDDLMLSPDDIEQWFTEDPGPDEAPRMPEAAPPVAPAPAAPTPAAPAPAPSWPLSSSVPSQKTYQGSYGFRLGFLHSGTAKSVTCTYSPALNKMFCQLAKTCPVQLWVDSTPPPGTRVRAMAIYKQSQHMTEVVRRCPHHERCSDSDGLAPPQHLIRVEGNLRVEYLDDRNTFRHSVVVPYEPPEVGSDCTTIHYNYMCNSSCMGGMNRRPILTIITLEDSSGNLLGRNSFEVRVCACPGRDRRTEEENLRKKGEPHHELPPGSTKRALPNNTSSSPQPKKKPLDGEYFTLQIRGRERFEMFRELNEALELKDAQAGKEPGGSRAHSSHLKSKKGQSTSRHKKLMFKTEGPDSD
smiles,measurement,setting,value
Cc1cc(C)c(N(Cc2ccccc2)S(=O)(=O)c2ccc(OCCNC(=O)c3cc4ccccc4o3)cc2)c(C(=O)NO)c1,"nuclei count, normalised","[1]; measured here: cell number at 24 h, Library stock concentration: 46 uM",106%
same,"nuclei count, normalised","[1]; measured here: cell number at 24 h, Library stock concentration: 278 uM",102%
same,"nuclei count, normalised","[1]; measured here: cell number at 24 h, Library stock concentration: 1.67 mM",106%
same,"nuclei count, normalised",[1]; [3],108%
same,"nuclei count, normalised","[1]; measured here: cell number at 48 h, Library stock concentration: 46 uM",108%
same,"nuclei count, normalised","[1]; measured here: cell number at 48 h, Library stock concentration: 278 uM",104%
same,"nuclei count, normalised","[1]; measured here: cell number at 48 h, Library stock concentration: 1.67 mM",111%
same,"nuclei count, normalised",[1]; [4],119%
same,"p53-positive nuclei, normalised",[2]; Library stock concentration: 46 uM,-0.344% (inactive)
same,"p53-positive nuclei, normalised",[2]; Library stock concentration: 278 uM,-0.116% (inactive)
same,"p53-positive nuclei, normalised",[2]; Library stock concentration: 1.67 mM,-0.271% (inactive)
same,"p53-positive nuclei, normalised",[2]; [5],0.0163% (inactive)
same,"p53-positive nuclei, normalised","[2]; measured here: p53 positive nuclei at 24 h, Library stock concentration: 46 uM",-0.21%
same,"p53-positive nuclei, normalised","[2]; measured here: p53 positive nuclei at 24 h, Library stock concentration: 278 uM",-0.21%
same,"p53-positive nuclei, normalised","[2]; measured here: p53 positive nuclei at 24 h, Library stock concentration: 1.67 mM",-0.139%
same,"p53-positive nuclei, normalised",[2]; [6],-0.147%
CC(C)C1C(=O)NC(CCCN=C(N)N)C(=O)NCC(=O)NC(CC(=O)O)C(=O)NC(Cc2ccccc2)C(=O)N1C (stereo not drawn),"nuclei count, normalised",[1]; [7],104%
same,"nuclei count, normalised",[1]; [8],96.6%
same,"nuclei count, normalised",[1]; [9],88.2%
same,"nuclei count, normalised",[1]; [10],88.5%
same,"nuclei count, normalised",[1]; [3],51.2%
same,"nuclei count, normalised",[1]; [11],94.6%
same,"nuclei count, normalised",[1]; [12],89.6%
same,"nuclei count, normalised",[1]; [13],76.5%
same,"nuclei count, normalised",[1]; [14],85.4%
same,"nuclei count, normalised",[1]; [4],34.6%
same,"p53-positive nuclei, normalised",[2]; [15],0.242% (inactive)
same,"p53-positive nuclei, normalised",[2]; [16],0.104% (inactive)
same,"p53-positive nuclei, normalised",[2]; [17],-0.113% (inactive)
same,"p53-positive nuclei, normalised",[2]; [18],-0.0271% (inactive)
same,"p53-positive nuclei, normalised",[2]; [5],-0.0215% (inactive)
same,"p53-positive nuclei, normalised",[2]; [19],0.00102%
same,"p53-positive nuclei, normalised",[2]; [20],-0.0368%
same,"p53-positive nuclei, normalised",[2]; [21],-0.0914%
same,"p53-positive nuclei, normalised",[2]; [22],-0.218%
same,"p53-positive nuclei, normalised",[2]; [6],-0.22%
CC(CCC(=O)O)C1CC[C@H]2[C@@H]3C(O)C[C@@H]4CC(O)CC[C@]4(C)[C@@H]3CC[C@]12C (stereo partly drawn),"nuclei count, normalised",[1]; [7],103%
same,"nuclei count, normalised",[1]; [8],104%
same,"nuclei count, normalised",[1]; [9],103%
same,"nuclei count, normalised",[1]; [3],105%
same,"nuclei count, normalised",[1]; [11],101%
same,"nuclei count, normalised",[1]; [12],101%
same,"nuclei count, normalised",[1]; [13],100%
same,"nuclei count, normalised",[1]; [4],106%
same,"p53-positive nuclei, normalised",[2]; [15],0.0117% (inactive)
same,"p53-positive nuclei, normalised",[2]; [16],-0.178% (inactive)
same,"p53-positive nuclei, normalised",[2]; [17],0.0148% (inactive)
same,"p53-positive nuclei, normalised",[2]; [5],-0.147% (inactive)
same,"p53-positive nuclei, normalised",[2]; [19],0.00498%
same,"p53-positive nuclei, normalised",[2]; [20],-0.109%
same,"p53-positive nuclei, normalised",[2]; [21],-0.106%
same,"p53-positive nuclei, normalised",[2]; [6],-0.11%
O=C(O)CCCc1c[nH]c2ccccc12,"nuclei count, normalised",[1]; [10],110%
same,"nuclei count, normalised",[1]; [14],101%
same,"p53-positive nuclei, normalised",[2]; [18],-0.0398% (inactive)
same,"p53-positive nuclei, normalised",[2]; [22],2.53%
O=C(C=Cc1ccc(CN(CCO)CCc2c[nH]c3ccccc23)cc1)NO,"nuclei count, normalised",[1]; [10],37.8%
same,"nuclei count, normalised",[1]; [14],20.4%
same,"p53-positive nuclei, normalised",[2]; [18],113% (active)
same,"p53-positive nuclei, normalised",[2]; [22],94.4%
OCc1c[nH]c2ccccc12,"nuclei count, normalised",[1]; [7],116%
same,"nuclei count, normalised",[1]; [8],113%
same,"nuclei count, normalised",[1]; [9],124%
same,"nuclei count, normalised",[1]; [10],121%
same,"nuclei count, normalised",[1]; [3],113%
same,"nuclei count, normalised",[1]; [11],111%
same,"nuclei count, normalised",[1]; [12],105%
same,"nuclei count, normalised",[1]; [13],115%
same,"nuclei count, normalised",[1]; [14],105%
same,"nuclei count, normalised",[1]; [4],106%
same,"p53-positive nuclei, normalised",[2]; [15],-0.0881% (inactive)
same,"p53-positive nuclei, normalised",[2]; [16],0.33% (inactive)
same,"p53-positive nuclei, normalised",[2]; [17],0.0198% (inactive)
same,"p53-positive nuclei, normalised",[2]; [18],-0.0843% (inactive)
same,"p53-positive nuclei, normalised",[2]; [5],-0.042% (inactive)
same,"p53-positive nuclei, normalised",[2]; [19],-0.0144%
same,"p53-positive nuclei, normalised",[2]; [20],0.188%
same,"p53-positive nuclei, normalised",[2]; [21],0.151%
same,"p53-positive nuclei, normalised",[2]; [22],-0.374%
same,"p53-positive nuclei, normalised",[2]; [6],0.0508%
CCc1cc2c(cc1CC)CC(NCC(O)c1ccc(O)c3[nH]c(=O)ccc13)C2 (stereo not drawn),"nuclei count, normalised",[1]; [10],112%
same,"nuclei count, normalised",[1]; [14],110%
same,"p53-positive nuclei, normalised",[2]; [18],-0.298% (inactive)
same,"p53-positive nuclei, normalised",[2]; [22],-0.54%
CCCCC[C@H](O)/C=C/[C@H]1[C@H](O)CC(=O)[C@@H]1C/C=C\CCCC(=O)OC,"nuclei count, normalised","[1]; measured here: cell number at 24 h, concentration not given here",111%
same,"nuclei count, normalised","[1]; measured here: cell number at 48 h, concentration not given here",106%
same,"p53-positive nuclei, normalised",[2]; concentration not given here,-0.0657% (inactive)
same,"p53-positive nuclei, normalised","[2]; measured here: p53 positive nuclei at 24 h, concentration not given here",0.249%

# Reference: PubChem BioAssay AID1508601 (ICCB-Longwood Screening Facility, Harvard Medical School, 2020)
